Data published in ChEMBL document CHEMBL4296182, “CO-ADD screening of NIH NCI Diversity Set V”.
For part of these data: Entries with a potency or affinity are not part of this list.

How the values were obtained:
Staphylococcus aureus = assay: Antibacterial activity against Staphylococcus aureus MRSA ATCC 43300 (CO-ADD:GP_020); MIC in CAMBH media using NBS plates, by Resazurin F(560/590); type: functional; conditions: Concentration 20 uM, ASSAY_TEST Inhibition of Bacterial Growth, detection method Resazurin, Fluorescence (ex560/em590), MEDIA CAMHB, plate type 384well, CORNING #3640, time 18 hr
Acinetobacter baumannii = assay: Antibacterial activity against Acinetobacter baumannii ATCC 19606 (CO-ADD:GN_034); MIC in CAMBH media using NBS plates, by Resazurin F(560/590); type: functional; conditions: Concentration 20 uM, ASSAY_TEST Inhibition of Bacterial Growth, detection method Resazurin, Fluorescence (ex560/em590), MEDIA CAMHB, plate type 384well, CORNING #3640, time 18 hr
Escherichia coli = assay: Antibacterial activity against Escherichia coli ATCC 25922 (CO-ADD:GN_001); MIC in CAMBH media using NBS plates, by Resazurin F(560/590); type: functional; conditions: Concentration 20 uM, ASSAY_TEST Inhibition of Bacterial Growth, detection method Resazurin, Fluorescence (ex560/em590), MEDIA CAMHB, plate type 384well, CORNING #3640, time 18 hr
Klebsiella pneumoniae = conditions: Concentration 20 uM; ASSAY_TEST Inhibition of Bacterial Growth; detection method Absorption (OD600); MEDIA CAMHB; plate type 384well; NBS; CORNING #3640; time 18 hr
Candida albicans = conditions: 20 µM
Cryptococcus neoformans = conditions: Concentration 20 uM; ASSAY_TEST Inhibition of Fungal Growth; detection method Resazurin; Absorption (OD600-OD570); plate type 384well; NBS; CORNING #3640

SMILES | Inhibition (Staphylococcus aureus) | Inhibition (Acinetobacter baumannii) | Inhibition (Escherichia coli) | Inhibition (Klebsiella pneumoniae) | Inhibition (Candida albicans) | Inhibition (Cryptococcus neoformans)
Cn1cc(C=O)c2nccnc21 | 0.99% | -3.72% | -9.44% | 3.85% | 1.67% | 2.98%
COc1cc(OC)cc(C2(C#N)CCN(C)CC2)c1 | 3.06% | 10.25% | -15.21% | 17.67% | 8.63% | 25.01%
CC(Cc1ccccc1)NC(N)=O (centres undefined) | 1.52% | -11.77% | 14.19% | 16.63% | 1.15% | -7.14%
COC(=O)c1nc(-c2ccc3c(n2)C(=O)C(N)=C(OC)C3=O)c(N)c(-c2ccc(OC)c(OC)c2O)c1C | -0.84% | -9.1% | 8.8% | 8.38% | -0.15% | 0.31%
O=C1NC(=O)C(=Cc2csc3ccccc23)C(=O)N1 | -1.57% | 11.43% | 7.83% | 15.53% | 23.9% | -17.03%
c1ccc(C2NCCc3[nH]cnc32)cc1 (centres undefined) | 1.04% | -8.45% | -9.57% | 10.31% | 0.7% | 13.69%
CCN1CCc2ccccc2C1 | 13.64% | -13.05% | 15.08% | 8.74% | 0.25% | -10.24%
Cc1nc(C)c(C(=O)N/N=C/c2ccc(N(CCCl)CCCl)cc2)s1 | 4.54% | 12.95% | 1.76% | 6.18% | -1.16% | -8.81%
C[C@H]1CC[C@H]2NCCN[C@H]2C1 | 3.35% | -12.82% | 14.31% | 13.98% | 0.84% | -10.77%
NN=C1C(Cl)=C(Cl)C(Cl)=C1Cl | -27.05% | -7.11% | -15.84% | 1.32% | 38.7% | 5.21%
O=C(O)CN1C(=O)CN=C(c2ccccn2)c2cc(Cl)ccc21 | 15.35% | 8.33% | -0.79% | 10.65% | 1.18% | 0%
C=CCNC(=S)Nc1ccc(OC(=O)Nc2ccc(Cl)c(Cl)c2)cc1 | 9.35% | 4.81% | 5.81% | 5.22% | 2.25% | -4.79%
COc1ccc(OC(=O)Nc2ccc([N+](=O)[O-])cc2OC)cc1 | 18.29% | 11.17% | 1.72% | 8.07% | -1.5% | -6.88%
C/C=C(/C)C(=O)O[C@H]1CCN2CC=C(COC(=O)[C@@](O)([C@H](C)OC)C(C)(C)O)[C@H]12 | 10.77% | -8.86% | 10.49% | 12.46% | -1.68% | -5.72%
CSc1nc(=O)c(/N=N/c2ccc([As](=O)(O)O)cc2)c(N)[nH]1 | -2.85% | 10.89% | 7.88% | 8.89% | -0.24% | -16.43%
Cc1ccccc1NC(=O)Oc1cccc(OC(=O)c2ccccc2)c1 | 23.15% | 5.34% | 4.68% | 11.95% | 0.43% | -5.38%
O=c1cccc2n1C[C@H]1CNC[C@H]2C1 | 0.43% | -9.28% | 4.51% | 2.72% | 0.25% | -10.24%
COc1cc(C=C2C(=O)NC(=O)NC2=O)ccc1O | 11.9% | 5.89% | 0.28% | 15.76% | 1.49% | -7.52%
CCC(CO)NC(=O)C1C=C2c3cccc4[nH]cc(c34)CC2N(C)C1 (centres undefined) | 1.02% | 14.09% | -11.63% | 10.28% | -0.04% | 5.57%
CN(C)C1CCc2[nH]c3c(F)cc(F)cc3c2C1 (centres undefined) [FLUCINDOLE] | 8.89% | 9.46% | 1.82% | 23.22% | 2.28% | -13.31%
Cc1cc(OCCN2CC2)c2ccccc2n1 | 14.36% | -8.46% | 11.83% | 5.11% | -2.14% | -8.85%
O=c1nc(C(F)(F)C(F)(F)C(F)(F)F)[nH]o1 | 8.37% | 8.1% | -1.78% | 12.08% | 3.43% | -2.86%
O=C(NCCCN1CC1)Nc1cccc2ccccc12 | -3.04% | 12.11% | -2.13% | 20.16% | 1.47% | 1.2%
c1cc(C2N3CCCN2CC3)ccn1 (centres undefined) | 15.5% | -12.77% | 15.45% | 9% | -1.44% | -3.06%
